SMARCA2 act: activators of SMARCA2 function | MG213 cells, MMTV-luciferase reporter, dexamethasone, overnight | activation, % at 9.1 µM | 1% of 370,000 active; in the data active = activation above about 7.8%
DAX1 inh-1: DAX1 (NR0B1) inhibition, primary screen | HEK293T StAR-luciferase reporter, SF-1/DAX-1 repression relief | inhibition, % at 6.8 µM | 1.1% of 370,000 active;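 active = inhibition above the mean over all tested compounds plus 3 SD, cut at about 3.6% in these data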;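 also: higher inhibition means more luminescence from relief of DAX-1 repression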
hgDAF-12 ag: hgDAF-12 agonism, primary luciferase screen; HEK293 GAL4-hgDAF12 UAS-luciferase reporter, agonist luminescence; normalized to butyrate control; activation, % at 6.8 µM; 1.8% of 370,000 active; AID 687014;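 active = activation above a cutoff set at the mean of all screened compounds plus 3 SD, cut at about 10% in these data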
ssDAF12 agonist: activates DAF-12 receptor from parasite S. stercoralis; activation, % at 6.8 µM; HEK293 ssDAF-12/GRIP1 lit1-tk-luc reporter, luminescence; % of 3 µM dafachronic acid response; 1% of 370,000 active;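 active = activation above the mean over all tested compounds plus 3 SD, cut at about 0.9% in these data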
hcDAF-12 act: activates DAF-12 receptor from parasite H. contortus; 1.4% of 370,000 active; activation, % at 6.8 µM; HEK293 hcDAF-12 lit1-tk-luc reporter, luminescence; 0% DMSO, 100% Δ7-dafachronic acid;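 active = activation above the mean of all tested compounds plus 3 SD, cut at about 5.5% in these data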
DAX1 inh-2: NR0B1 (DAX1) inhibition | 0.99% of 340,000 active | HEK293 Gal4-DAX1 luciferase reporter, luminescence | AID 504766 | P51843 | inhibition, % at 6.75 µM;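 active = inhibition above the mean over all tested compounds plus 3 SD, cut at about 4.2% in these data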;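 also: inhibition shows as a rise in luminescence from relieved DAX1 repression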
Target sequence (P51843 207-470 limits assumed): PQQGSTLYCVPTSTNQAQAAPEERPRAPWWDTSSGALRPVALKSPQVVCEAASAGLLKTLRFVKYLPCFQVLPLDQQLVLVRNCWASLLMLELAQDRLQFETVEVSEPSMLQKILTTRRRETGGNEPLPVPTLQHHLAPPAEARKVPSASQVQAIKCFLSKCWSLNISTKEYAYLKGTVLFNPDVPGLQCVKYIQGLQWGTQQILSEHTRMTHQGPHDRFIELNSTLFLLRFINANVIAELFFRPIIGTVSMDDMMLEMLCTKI
DAX1 conf: confirmation of human DAX1 (NR0B1) inhibitors | shares compounds with DAX1 inh-1 | HEK293T StAR-promoter luciferase reporter, SF-1/DAX-1 repression | inhibition, % at 6.8 µM | 87% of 2,400 active | AID 652134;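 active = inhibition above the average of every tested compound plus 3 SD, cut at about 3.8% in these data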;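 also: active compounds raise luminescence by relieving repression of the StAR reporter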
SF1 AF2mut Luc: counter-screen for DAX1 inhibitors: nonselective inhibitors with SF-1 AF2 mutant | shares compounds with DAX1 inh-1 | HEK293 StAR-luciferase, luminescence | inhibition, % at 6.8 µM | 78% of 2,400 active | AID 652136;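 active = inhibition above the mean of all tested compounds plus 3 SD, cut at about 3% in these data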
SMARCA2 act conf: confirmation of SMARCA2 (BRM) function activators; shares compounds with SMARCA2 act; MG213 cells, MMTV-luciferase with dexamethasone, luminescence, overnight; MG213 cells expressing E1A, Rb sequestered; DMSO wells 0%, reference activator 100%; activation, % at 9.1 µM; 30% of 3,500 active; AID 652260;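 active = activation above its plate's cutoff, the mean activation of tested wells plus 3 SD, cut at about 7.9% in these data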
GAL4-VP16 Luc: GAL4-VP16 reporter activation counter-screen; shares compounds with SMARCA2 act; 41% of 3,500 active; HEK293 GAL4-VP16 pG5luc reporter, luciferase luminescence; scaled: DMSO wells 0%, SAHA wells 100%; activation, % at 9.1 µM; AID 686939;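 active = activation above the solvent-only control well mean plus 3 SD, averaged across control plates, cut at about 5.2% in these data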
LXR ag: activates human LXR-beta, counter-screen for hcDAF-12 agonists; AID 743027; activation, % at 6.8 µM; shares compounds with hcDAF-12 act; 3,400 tested, under 10 active; HEK293 Gal4-LXR tk-luc reporter, luminescence, 24 h; normalized: DMSO 0%, positive control 100%;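 active = mean percent activation of the reporter above a cutoff set as the average over tested compounds plus their standard deviation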
hcDAF12 conf: hcDAF-12 agonism, confirmation assay. HEK293 hcDAF-12 lit1-tk-luc reporter, luminescence; % of Δ7-dafachronic acid response. 61% of 3,400 active. activation, % at 6.8 µM. shares compounds with hcDAF-12 act;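 active = mean activation across triplicate tests above the threshold derived from the earlier primary screen, cut at about 5.5% in these data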
hgDAF12 ag: hgDAF-12 agonism, confirmation assay; shares compounds with hgDAF-12 ag; HEK293 GAL4-hgDAF12 luciferase reporter, agonist mode; percent of butyrate response; activation, % at 6.8 µM; 80% of 3,300 active; AID 743050;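 active = mean activation over triplicate wells above the hit cutoff derived from the earlier primary screen, cut at about 11% in these data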
LXR ag 2: LXR-beta agonism as DAF-12 counter-screen; HEK293 Gal4-LXR luciferase reporter, 24 h; AID 743051; shares compounds with hgDAF-12 ag; activation, % at 6.8 µM; 3,300 tested, under 10 active;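 active = mean activation of the triplicate above a set limit carried over from the primary screen, none filed active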
A number is an active result; . = inactive; / = no result shown. Rows were chosen to be rich in hits. Some 4.8% of all compounds tested hit in one or more screens of this group.

SMILES | SMARCA2 act | DAX1 inh-1 | hgDAF-12 ag | ssDAF12 agonist | hcDAF-12 act | DAX1 inh-2 | DAX1 conf | SF1 AF2mut Luc | hgDAF12 ag | LXR ag 2 | others
CC(C)c1ccc(Nc2ncccc2C(=O)O)cc1 | . | 6.4 | 22 | . | 6.0 | . | 15 | 7.4 | 21 | .
CCOc1ccc(N(CC(=O)N2CCC(Cc3ccccc3)CC2)S(C)(=O)=O)cc1 | . | . | . | . | . | . | / | / | / | /
COc1ccc(C(=O)CSc2nc(=O)n(Cc3cccnc3)c3c2CCC3)cc1 | . | . | . | . | . | . | / | / | / | /
CN(C#N)c1nccc(-c2cccs2)n1 | . | . | . | . | . | . | / | / | / | /
Cc1cc(C)n2cc(COc3ccc4ccccc4c3)nc2n1 | . | 6.3 | 17 | . | 8.0 | . | 15 | 8.8 | 17 | . | LXR ag=.;hcDAF12 conf=.
C/C(=N\NC(=O)c1ccccn1)c1ccc(C(=O)O)s1 | . | 5.2 | 21.9 | . | . | / | . | . | 10.5 | .
Cc1nc2ccc(-c3nc4ccccc4o3)cc2[nH]1 | 9.0 | 5.2 | 20 | . | . | . | 15 | 8.8 | 22 | . | SMARCA2 act conf=.;GAL4-VP16 Luc=13
Clc1ccc(CSc2ccc(-c3ccco3)nn2)cc1 | . | . | . | . | . | . | / | / | / | /
c1ccc2oc(-c3csc(N4CCOCC4)n3)cc2c1 | . | 7.7 | 18 | . | 9.3 | . | 11 | 3.2 | 15 | . | LXR ag=.;hcDAF12 conf=7.8
O=C(CSc1nnc(C2CC2)n1-c1ccccc1)NC1CCS(=O)(=O)C1 (stereo unspecified) | . | . | . | . | . | . | / | / | / | /
CCOC(=O)c1cc2sccc2n1CC(=O)Nc1ccc(OC)c(OC)c1 | . | . | . | . | . | . | / | / | / | /
COc1cc(Cl)ccc1OCc1cc(C(=O)N2CCCC(OC)C2)no1 (stereo unspecified) | . | 8.1 | 18 | . | . | . | 6.6 | 4.1 | 17 | .
COc1ccc(OC)c(N2Cc3ccccc3C2)c1 | . | . | . | . | . | . | / | / | / | /
c1ccc(-c2noc(CSc3nnnn3C3CCCCC3)n2)cc1 | . | . | . | . | . | . | / | / | / | /
COc1ccccc1OCCNC(=O)CNC(=O)c1ccc(C(C)(C)C)cc1 | . | . | . | . | . | . | / | / | / | /
COc1cc2[nH]c3ccccc3c2cc1C | . | . | . | . | . | . | / | / | / | /
COc1ccccc1N1CCN(C(=O)Cn2c(=O)oc3cc(S(=O)(=O)N4CCCC4)ccc32)CC1 | . | . | . | . | . | . | / | / | / | /
